Results reported in the supplement of paper PMC11001985.

compound: C#CCNC(=O)CCSSCCC(=O)NCCc1ccc(C=O)c(C=O)c1; assay: lysine labeling ratio R10:1 (500 µM / 50 µM probe), SILAC-ABPP in living cells; higher = lower intrinsic lysine reactivity toward the probe, active = 2 or less; details: HeLa; probe concentrations 500 vs 50 µM
Summary of the method: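 With forward and reverse label swaps, light and heavy SILAC HeLa cells, alive and in PBS at room temperature, were exposed to either 500 µM or 50 µM of an alkyne-tagged lysine probe bearing a disulfide link. After mixing, lysates were clicked to biotin-azide, cut with trypsin, pulled down on neutravidin, freed with DTT, alkylated and analysed on a TIMS-TOF Pro by LC-MS/MS. The per-lysine value R is the median over forward and reverse replicates of the filtered median high-probe/low-probe MS1 peptide ratio. It is capped at 20.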

UniProt P21333, sequence (P21333 whole entry): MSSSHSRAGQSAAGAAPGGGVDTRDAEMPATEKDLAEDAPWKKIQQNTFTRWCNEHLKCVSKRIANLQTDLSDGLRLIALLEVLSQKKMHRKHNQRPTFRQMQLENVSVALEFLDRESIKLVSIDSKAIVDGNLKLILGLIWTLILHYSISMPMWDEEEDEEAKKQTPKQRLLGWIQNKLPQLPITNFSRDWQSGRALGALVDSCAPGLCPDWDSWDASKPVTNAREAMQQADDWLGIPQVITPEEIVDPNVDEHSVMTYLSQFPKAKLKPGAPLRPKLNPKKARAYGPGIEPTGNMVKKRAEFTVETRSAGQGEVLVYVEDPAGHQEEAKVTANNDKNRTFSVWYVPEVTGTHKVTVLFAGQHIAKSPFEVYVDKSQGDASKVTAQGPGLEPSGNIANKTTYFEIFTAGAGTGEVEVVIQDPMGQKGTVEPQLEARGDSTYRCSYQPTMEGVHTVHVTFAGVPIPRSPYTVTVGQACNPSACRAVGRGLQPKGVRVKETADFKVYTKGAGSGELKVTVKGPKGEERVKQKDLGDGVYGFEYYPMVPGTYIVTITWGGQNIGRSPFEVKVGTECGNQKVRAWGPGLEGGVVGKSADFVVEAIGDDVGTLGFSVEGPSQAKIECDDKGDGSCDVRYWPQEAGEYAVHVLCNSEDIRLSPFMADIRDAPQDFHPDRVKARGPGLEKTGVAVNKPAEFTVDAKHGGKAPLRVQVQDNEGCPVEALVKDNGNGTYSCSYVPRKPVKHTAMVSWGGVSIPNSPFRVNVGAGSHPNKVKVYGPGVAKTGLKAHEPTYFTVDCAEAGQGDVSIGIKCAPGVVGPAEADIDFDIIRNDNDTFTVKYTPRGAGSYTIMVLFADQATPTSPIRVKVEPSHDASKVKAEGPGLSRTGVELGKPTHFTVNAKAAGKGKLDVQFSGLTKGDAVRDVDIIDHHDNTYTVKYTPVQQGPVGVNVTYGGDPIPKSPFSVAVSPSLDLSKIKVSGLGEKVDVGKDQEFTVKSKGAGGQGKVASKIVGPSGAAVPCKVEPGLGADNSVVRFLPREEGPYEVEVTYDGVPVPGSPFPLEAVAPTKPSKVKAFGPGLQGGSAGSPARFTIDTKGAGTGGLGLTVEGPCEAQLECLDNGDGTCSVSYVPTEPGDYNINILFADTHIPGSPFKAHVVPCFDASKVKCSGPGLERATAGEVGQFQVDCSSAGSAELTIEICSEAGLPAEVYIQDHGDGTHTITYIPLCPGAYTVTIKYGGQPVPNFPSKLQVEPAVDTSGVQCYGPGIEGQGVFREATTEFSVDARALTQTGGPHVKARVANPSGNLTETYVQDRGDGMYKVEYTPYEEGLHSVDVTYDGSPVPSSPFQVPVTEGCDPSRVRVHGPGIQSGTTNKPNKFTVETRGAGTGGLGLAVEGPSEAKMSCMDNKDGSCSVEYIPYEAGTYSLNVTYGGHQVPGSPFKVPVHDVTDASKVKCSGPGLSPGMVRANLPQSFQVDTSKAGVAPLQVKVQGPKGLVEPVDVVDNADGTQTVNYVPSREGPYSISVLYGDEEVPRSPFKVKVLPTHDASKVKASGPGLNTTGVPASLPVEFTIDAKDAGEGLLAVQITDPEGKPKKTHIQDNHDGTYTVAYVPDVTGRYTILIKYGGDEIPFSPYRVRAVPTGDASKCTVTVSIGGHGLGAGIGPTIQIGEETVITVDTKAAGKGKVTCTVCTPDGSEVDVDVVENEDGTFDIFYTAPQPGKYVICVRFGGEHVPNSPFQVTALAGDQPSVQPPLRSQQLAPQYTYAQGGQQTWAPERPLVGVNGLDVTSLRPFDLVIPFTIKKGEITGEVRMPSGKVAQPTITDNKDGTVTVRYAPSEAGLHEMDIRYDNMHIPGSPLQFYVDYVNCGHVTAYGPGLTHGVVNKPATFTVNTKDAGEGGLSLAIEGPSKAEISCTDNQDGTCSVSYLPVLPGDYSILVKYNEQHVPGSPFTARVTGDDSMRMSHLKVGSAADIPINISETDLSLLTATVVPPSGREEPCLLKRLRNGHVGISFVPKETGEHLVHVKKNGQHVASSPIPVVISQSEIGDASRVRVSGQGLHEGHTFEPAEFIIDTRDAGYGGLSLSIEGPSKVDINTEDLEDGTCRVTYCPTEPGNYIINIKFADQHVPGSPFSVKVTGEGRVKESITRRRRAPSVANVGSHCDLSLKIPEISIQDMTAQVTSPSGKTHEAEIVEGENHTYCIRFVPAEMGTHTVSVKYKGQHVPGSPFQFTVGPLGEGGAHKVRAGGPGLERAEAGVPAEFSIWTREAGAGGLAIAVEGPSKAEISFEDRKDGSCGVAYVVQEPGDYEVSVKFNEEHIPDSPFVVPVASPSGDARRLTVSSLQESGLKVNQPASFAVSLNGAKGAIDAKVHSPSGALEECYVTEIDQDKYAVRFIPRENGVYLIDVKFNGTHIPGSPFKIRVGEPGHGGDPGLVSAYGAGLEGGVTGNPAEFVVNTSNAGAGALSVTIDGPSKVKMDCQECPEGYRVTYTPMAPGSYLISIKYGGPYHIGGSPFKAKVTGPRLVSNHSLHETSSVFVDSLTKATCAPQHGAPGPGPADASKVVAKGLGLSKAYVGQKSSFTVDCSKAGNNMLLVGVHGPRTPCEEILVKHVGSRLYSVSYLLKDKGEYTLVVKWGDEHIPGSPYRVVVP
UniProt O60245, sequence (O60245 whole entry): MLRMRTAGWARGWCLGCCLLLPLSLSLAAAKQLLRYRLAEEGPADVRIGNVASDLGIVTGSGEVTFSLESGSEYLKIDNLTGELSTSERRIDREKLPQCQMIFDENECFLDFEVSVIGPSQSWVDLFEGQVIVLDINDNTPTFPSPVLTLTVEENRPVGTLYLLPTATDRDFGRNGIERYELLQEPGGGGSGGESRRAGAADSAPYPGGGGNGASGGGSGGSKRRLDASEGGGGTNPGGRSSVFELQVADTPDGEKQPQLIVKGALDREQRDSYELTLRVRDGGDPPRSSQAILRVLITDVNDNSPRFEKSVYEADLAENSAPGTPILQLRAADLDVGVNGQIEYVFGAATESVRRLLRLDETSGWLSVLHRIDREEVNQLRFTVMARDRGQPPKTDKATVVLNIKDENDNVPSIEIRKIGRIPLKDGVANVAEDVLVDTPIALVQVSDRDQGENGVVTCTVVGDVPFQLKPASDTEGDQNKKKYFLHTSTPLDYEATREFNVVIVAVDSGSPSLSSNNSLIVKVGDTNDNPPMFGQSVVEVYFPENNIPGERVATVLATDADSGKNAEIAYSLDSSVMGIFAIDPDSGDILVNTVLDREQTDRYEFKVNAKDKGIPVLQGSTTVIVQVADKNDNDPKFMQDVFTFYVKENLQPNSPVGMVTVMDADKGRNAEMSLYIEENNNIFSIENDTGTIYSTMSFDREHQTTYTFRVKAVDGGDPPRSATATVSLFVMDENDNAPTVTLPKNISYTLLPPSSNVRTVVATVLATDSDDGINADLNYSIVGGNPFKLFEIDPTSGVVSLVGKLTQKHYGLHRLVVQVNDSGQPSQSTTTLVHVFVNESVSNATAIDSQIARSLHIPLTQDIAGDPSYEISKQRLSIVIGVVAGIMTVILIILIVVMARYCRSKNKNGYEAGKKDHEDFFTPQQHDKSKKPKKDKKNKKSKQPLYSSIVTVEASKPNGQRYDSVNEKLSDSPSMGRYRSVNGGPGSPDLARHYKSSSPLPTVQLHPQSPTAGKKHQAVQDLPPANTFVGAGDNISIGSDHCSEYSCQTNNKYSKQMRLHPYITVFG
UniProt P23229, sequence (P23229 whole entry): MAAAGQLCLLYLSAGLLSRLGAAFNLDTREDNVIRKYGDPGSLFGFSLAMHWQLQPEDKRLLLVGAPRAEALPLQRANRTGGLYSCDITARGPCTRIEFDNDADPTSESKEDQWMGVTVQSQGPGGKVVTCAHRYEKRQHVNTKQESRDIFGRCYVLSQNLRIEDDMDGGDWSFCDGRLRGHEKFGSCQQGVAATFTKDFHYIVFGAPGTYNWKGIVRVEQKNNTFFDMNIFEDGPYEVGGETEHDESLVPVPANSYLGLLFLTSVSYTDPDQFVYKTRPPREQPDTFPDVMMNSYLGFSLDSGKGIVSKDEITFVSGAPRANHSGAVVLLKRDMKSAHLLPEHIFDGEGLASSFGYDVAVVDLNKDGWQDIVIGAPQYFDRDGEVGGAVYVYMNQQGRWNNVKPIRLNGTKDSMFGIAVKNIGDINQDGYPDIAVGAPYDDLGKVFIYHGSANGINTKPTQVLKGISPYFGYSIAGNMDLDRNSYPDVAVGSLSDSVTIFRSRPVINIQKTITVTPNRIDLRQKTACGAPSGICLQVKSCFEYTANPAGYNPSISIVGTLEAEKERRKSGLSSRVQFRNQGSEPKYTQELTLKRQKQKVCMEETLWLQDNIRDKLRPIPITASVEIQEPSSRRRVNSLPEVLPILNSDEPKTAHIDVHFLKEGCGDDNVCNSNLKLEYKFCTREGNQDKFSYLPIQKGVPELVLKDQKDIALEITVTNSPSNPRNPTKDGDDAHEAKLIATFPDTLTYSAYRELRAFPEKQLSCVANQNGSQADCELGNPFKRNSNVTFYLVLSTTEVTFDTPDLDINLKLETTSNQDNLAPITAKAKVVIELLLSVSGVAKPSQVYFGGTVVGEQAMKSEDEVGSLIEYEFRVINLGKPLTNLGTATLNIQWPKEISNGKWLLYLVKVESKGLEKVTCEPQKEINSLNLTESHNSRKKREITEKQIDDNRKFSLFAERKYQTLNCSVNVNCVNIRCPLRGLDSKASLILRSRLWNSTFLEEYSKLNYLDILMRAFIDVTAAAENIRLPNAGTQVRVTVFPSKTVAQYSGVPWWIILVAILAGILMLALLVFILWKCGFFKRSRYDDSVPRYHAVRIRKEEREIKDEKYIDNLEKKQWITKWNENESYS
UniProt Q10589, sequence (Q10589 whole entry): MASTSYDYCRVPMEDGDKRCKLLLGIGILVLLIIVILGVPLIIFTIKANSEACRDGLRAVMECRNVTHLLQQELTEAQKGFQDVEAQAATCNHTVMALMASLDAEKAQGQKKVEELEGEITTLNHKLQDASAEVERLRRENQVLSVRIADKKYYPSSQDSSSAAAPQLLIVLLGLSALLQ

Row | Target | lysine labeling ratio R10:1
1 | UniProt P04626 (lysine site: K200) | 6.23 (inactive)
2 | FLNA (lysine site: K520) (UniProt P21333) | 2.73 (inactive)
3 | PTPRS (lysine site: K144) (UniProt Q13332) | 1.57 (active)
4 | MET (lysine site: K599) (UniProt P08581) | 1.67 (active)
5 | FASN (lysine site: K436) (UniProt P49327) | 5.67 (inactive)
6 | GAPDH (lysine site: K334) (UniProt P04406) | 5.36 (inactive)
7 | RPS3A (lysine site: K56) (UniProt P61247) | 1.81 (active)
8 | UniProt P62913 (lysine site: K154) | 2.92 (inactive)
9 | LAMC1 (lysine site: K1258) (UniProt P11047) | 1.54 (active)
10 | GAS1 (lysine site: K192) (UniProt P54826) | 1.34 (active)
11 | ILF3 (lysine site: K214) (UniProt Q12906) | 1.16 (active)
12 | HNRNPC (lysine site: K176) (UniProt P07910) | 3.1 (inactive)
13 | UniProt O60245 (lysine site: K875) | 1.6 (active)
14 | ITGA6 (lysine site: K594) (UniProt P23229) | 6.44 (inactive)
15 | UniProt Q15149 (lysine site: K1725) | 1.57 (active)
16 | CNP (lysine site: K402) (UniProt P09543) | 2.29 (inactive)
17 | BST2 (lysine site: K126) (UniProt Q10589) | 4.11 (inactive)
